Three molecules from PubChem BioAssay (EPA / NIEHS) can be followed below.

A short description of assay [1]: ATG_M_06_XSP2: Attagene TRANS-FACTORIAL Multi-Species (XSP2) HepG2 Assay for M06 Transcription Factor (Internal Marker) (AID 2283811).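 Also: internal background marker reporter mRNA measured by RT-PCR and capillary electrophoresis; hits are increases in signal above the DMSO baseline.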 The method, boiled down:
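Cells of the human liver line HepG2 carried transfected reporter transcription units and were treated for 24 h. Induced reporter transcripts were detected by fluorescence after RT-PCR and capillary electrophoresis, with activity fitted in the gain direction against DMSO.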

The test system of assay [2] is turtle Estrogen Receptor (ERa), gene 101933533. As to the kind of experiment: ATG_trERa_XSP2: Attagene TRANS-FACTORIAL Multi-Species (XSP2) HepG2 Assay for turtle Estrogen Receptor (ERa) (AID 2283812).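 Also: actives raise reporter signal above DMSO so AC50 reflects agonist activity.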 The method, boiled down:
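Readout is reporter mRNA quantified by RT-PCR with capillary electrophoresis after 24 h compound exposure, increase relative to DMSO. Uses transiently transfected human HepG2 liver cells carrying a chimeric turtle ERa-Gal4 receptor driving GAL4-UAS reporters.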

Assay [3] addresses mouse Peroxisome Proliferator-activated Receptor gamma (PPARg), Pparg (gene 19016) (UniProt P37238). The assay is described as follows: ATG_mPPARg_XSP1: Attagene TRANS-FACTORIAL Multi-Species (XSP1) HepG2 Assay for mouse Peroxisome Proliferator-activated Receptor gamma (PPARg) (AID 2283802). The method, boiled down:
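Readout is reporter mRNA induction, measured by RT-PCR with 6-FAM labelling, HpaI digestion and capillary electrophoresis, 24 h post-dose relative to DMSO. Transient multi-reporter transfection of human HepG2 with mouse PPARg–GAL4 fusion; 3 nM 6-alpha-fluorotestosterone included.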

Assay [4] deals with Nuclear receptor subfamily 1 group I member 2 (Mus musculus) (UniProt O54915). As to the kind of experiment: ATG_mPXR_XSP1: Attagene TRANS-FACTORIAL Multi-Species (XSP1) HepG2 Assay for mouse Pregnane X Receptor (PXR) (AID 2283803). On the procedure:
ATG_XSP1_multi-species_TRANS is a cell-based, multiplexed assay created by modifying the existing Attagene TRANS-FACTORIAL system to include a panel of nuclear receptors from some or all the following species: human (Homo sapiens), mouse (Mus musculus), frog (Xenopus laevis), zebrafish (Danio rerio), chicken (Gallus gallus), and turtle (Chrysemys picta). The ECOTOX-FACTORIAL format uses HepG2, a human liver cell line, with measurements taken at 24 hours after chemical dosing in a 24-well plate. Xsp1 included 3 nM 6-alpha-fluorotestosterone to partially stimulate the androgen receptor.ATG_mPXR_XSP1 is one of 29 assay components measured or calculated from the ATG_XSP1_multi-species_TRANS assay. It is designed to make measurements of mRNA induction, a form of inducible reporter, as detected with fluorescence intensity signals by Reverse transcription polymerase chain reaction (RT-PCR) and Capillary electrophoresis technology.The assay endpoint ATG_mPXR_XSP1 was analyzed in the positive analysis fitting direction relative to DMSO as the negative control and baseline of activity. […] Furthermore, this assay endpoint can be referred to as a primary readout, because this assay has produced multiple assay endpoints where this one serves a reporter gene function. […]

In assay [5] the target is human Thyroid hormone Receptor alpha (TRa), THRA (gene 7067) (UniProt P10827). As to the kind of experiment: ATG_hTRa_XSP1: Attagene TRANS-FACTORIAL Multi-Species (XSP1) HepG2 Assay for human Thyroid hormone Receptor alpha (TRa) (AID 2283805). In a few lines: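 Reporter transcripts from the human TRa-Gal4 TRANS unit quantified by RT-PCR, fluorescent labeling and capillary electrophoresis after 24 hours of chemical exposure in transfected HepG2 cells; medium contains 3 nM 6-alpha-fluorotestosterone. Positive direction fit against DMSO.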

Assay [6] has as its system turtle Thyroid Hormone Receptor, alpha (TRa), gene 101949057. The assay is described as follows: ATG_trTRa_XSP1: Attagene TRANS-FACTORIAL Multi-Species (XSP1) HepG2 Assay for turtle Thyroid Hormone Receptor, alpha (TRa) (AID 2283806). The method, boiled down: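 After 24 h chemical exposure, reporter transcripts were measured by RT-PCR with fluorescent primer extension, HpaI digestion and capillary electrophoresis. Cells were transiently transfected HepG2 expressing exogenous NR-Gal4 chimeras; medium contained 3 nM 6-alpha-fluorotestosterone; fitted upward relative to DMSO.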

Assay [7] has as its target zebrafish Thyroid Hormone Receptor alpha (TRa), thraa (gene 30670) (UniProt Q98867). The assay is described as follows: ATG_zfTRa_XSP1: Attagene TRANS-FACTORIAL Multi-Species (XSP1) HepG2 Assay for zebrafish Thyroid Hormone Receptor alpha (TRa) (AID 2283807). The method, boiled down:
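Reporter transcripts driven by a chimeric zebrafish TRa–Gal4 protein were measured by RT-PCR with fluorescent labelling and capillary electrophoresis. These came from transiently transfected HepG2 cells after 24 h chemical exposure, with 3 nM 6-alpha-fluorotestosterone added; baseline was DMSO.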

Assay [8] addresses human Thyroid hormone Receptor beta (TRb), THRB (gene 7068) (UniProt P10828). The assay is described as follows: ATG_hTRb_XSP1: Attagene TRANS-FACTORIAL Multi-Species (XSP1) HepG2 Assay for human Thyroid hormone Receptor beta (TRb) (AID 2283808). In a few lines: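 Readout is reporter mRNA induction measured by RT-PCR, fluorescent labelling and capillary electrophoresis, fitted upward relative to DMSO. Transiently transfected human HepG2 cells expressing NR-Gal4 chimeras were dosed for 24 h, medium containing 3 nM 6-alpha-fluorotestosterone.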

Assay [9] concerns the target zebrafish Thyroid Hormone Receptor beta (TRb), thrb (gene 30607) (UniProt Q9PVE4). The assay is described as follows: ATG_zfTRb_XSP1: Attagene TRANS-FACTORIAL Multi-Species (XSP1) HepG2 Assay for zebrafish Thyroid Hormone Receptor beta (TRb) (AID 2283809). In a few lines:
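HepG2 cells transiently transfected with multiplexed GAL4-UAS reporter units expressing chimeric zebrafish TRb–Gal4. Dosed 24 h with 3 nM 6-alpha-fluorotestosterone present; reporter mRNA measured by RT-PCR, HpaI digestion and capillary electrophoresis; gain of signal versus DMSO.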

A short description of assay [10]: ATG_XTT_Cytotoxicity_XSP1: Cytotoxicity Assessment in the Attagene TRANS-FACTORIAL Multi-Species (XSP1) HepG2 Assay (AID 2283810). In a few lines: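 XTT viability readout taken at 24 hours post-dosing in HepG2 liver cells co-treated with 3 nM 6-alpha-fluorotestosterone. Signal loss relative to DMSO controls reflects cytotoxicity.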

Values joined by “and” are separate entries in the source; they are usually repeats but may differ in a detail not shown here. Equal entries are not always repeated. Results filed as inconclusive are left out. Active and inactive are the calls of the source. The calls were made as follows: active = hit-call score of the fitted dose curve at least 0.9, where 1 is the maximum; inconclusive = response in the unintended direction; inactive = score below 0.9.

Sequence of mouse Peroxisome Proliferator-activated Receptor gamma (PPARg), Pparg (gene 19016) (P37238 whole entry, looked up, the tested form may be a part): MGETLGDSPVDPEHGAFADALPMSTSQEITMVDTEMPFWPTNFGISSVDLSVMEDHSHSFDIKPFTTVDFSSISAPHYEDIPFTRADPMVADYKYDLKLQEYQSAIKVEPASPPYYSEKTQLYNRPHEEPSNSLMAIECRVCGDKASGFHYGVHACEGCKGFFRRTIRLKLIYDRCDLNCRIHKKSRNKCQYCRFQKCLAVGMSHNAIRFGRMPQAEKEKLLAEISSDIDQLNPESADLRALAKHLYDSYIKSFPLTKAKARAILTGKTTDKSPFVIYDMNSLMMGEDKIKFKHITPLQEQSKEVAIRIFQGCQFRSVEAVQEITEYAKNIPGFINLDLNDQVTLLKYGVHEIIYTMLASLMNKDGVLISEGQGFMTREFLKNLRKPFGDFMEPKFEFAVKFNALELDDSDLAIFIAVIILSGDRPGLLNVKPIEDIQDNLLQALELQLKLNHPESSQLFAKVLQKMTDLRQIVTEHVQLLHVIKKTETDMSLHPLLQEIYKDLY
Sequence of zebrafish Thyroid Hormone Receptor beta (TRb), thrb (gene 30607) (Q9PVE4 whole entry, looked up, the tested form may be a part): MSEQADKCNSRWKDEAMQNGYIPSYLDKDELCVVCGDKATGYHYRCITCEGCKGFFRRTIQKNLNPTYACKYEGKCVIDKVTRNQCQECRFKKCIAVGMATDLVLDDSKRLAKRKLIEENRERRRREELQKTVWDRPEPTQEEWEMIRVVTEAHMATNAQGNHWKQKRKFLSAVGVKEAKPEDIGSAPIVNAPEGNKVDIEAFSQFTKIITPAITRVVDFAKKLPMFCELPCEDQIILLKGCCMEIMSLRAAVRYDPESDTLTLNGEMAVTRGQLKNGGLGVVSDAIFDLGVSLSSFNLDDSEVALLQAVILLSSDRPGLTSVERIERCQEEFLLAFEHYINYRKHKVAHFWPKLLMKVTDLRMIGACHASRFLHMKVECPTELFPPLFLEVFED
Sequence of Nuclear receptor subfamily 1 group I member 2 (Mus musculus) (O54915 whole entry, looked up): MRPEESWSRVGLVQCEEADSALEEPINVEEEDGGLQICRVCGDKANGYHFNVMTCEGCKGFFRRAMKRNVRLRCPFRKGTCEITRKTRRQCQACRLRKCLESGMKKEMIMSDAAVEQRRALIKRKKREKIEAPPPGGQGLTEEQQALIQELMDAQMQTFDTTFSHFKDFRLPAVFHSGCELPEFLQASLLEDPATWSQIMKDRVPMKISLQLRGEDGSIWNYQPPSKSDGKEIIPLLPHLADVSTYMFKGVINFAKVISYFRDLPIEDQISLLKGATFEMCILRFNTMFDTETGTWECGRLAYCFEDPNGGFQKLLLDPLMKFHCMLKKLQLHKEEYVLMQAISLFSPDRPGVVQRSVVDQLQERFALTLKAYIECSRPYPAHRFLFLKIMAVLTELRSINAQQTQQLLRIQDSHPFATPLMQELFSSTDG
Sequence of human Thyroid hormone Receptor alpha (TRa), THRA (gene 7067) (P10827 whole entry, looked up, the tested form may be a part): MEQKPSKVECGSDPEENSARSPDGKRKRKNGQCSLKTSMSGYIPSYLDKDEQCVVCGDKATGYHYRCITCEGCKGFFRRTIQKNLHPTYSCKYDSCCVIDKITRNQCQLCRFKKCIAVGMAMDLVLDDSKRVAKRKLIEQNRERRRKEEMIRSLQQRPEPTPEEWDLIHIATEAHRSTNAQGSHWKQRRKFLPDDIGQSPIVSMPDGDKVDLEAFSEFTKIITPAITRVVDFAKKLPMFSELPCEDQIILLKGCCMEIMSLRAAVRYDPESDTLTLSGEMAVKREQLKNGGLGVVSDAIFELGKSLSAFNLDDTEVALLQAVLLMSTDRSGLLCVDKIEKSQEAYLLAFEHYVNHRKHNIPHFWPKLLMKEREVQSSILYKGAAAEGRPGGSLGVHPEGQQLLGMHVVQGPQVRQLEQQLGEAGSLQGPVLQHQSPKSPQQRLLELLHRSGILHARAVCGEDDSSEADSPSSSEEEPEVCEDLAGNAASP
Sequence of zebrafish Thyroid Hormone Receptor alpha (TRa), thraa (gene 30670) (Q98867 whole entry, looked up, the tested form may be a part): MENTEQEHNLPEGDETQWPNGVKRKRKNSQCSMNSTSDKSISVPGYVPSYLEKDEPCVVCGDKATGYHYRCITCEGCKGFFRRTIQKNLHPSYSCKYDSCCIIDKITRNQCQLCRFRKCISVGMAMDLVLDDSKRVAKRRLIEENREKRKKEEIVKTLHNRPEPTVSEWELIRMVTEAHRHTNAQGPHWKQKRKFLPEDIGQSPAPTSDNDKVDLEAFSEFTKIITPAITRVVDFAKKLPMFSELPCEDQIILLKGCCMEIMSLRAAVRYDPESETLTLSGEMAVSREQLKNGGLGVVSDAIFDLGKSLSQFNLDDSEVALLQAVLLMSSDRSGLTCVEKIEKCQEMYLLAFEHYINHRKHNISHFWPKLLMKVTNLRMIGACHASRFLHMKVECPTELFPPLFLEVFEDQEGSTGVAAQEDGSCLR
Sequence of human Thyroid hormone Receptor beta (TRb), THRB (gene 7068) (P10828 whole entry, looked up, the tested form may be a part): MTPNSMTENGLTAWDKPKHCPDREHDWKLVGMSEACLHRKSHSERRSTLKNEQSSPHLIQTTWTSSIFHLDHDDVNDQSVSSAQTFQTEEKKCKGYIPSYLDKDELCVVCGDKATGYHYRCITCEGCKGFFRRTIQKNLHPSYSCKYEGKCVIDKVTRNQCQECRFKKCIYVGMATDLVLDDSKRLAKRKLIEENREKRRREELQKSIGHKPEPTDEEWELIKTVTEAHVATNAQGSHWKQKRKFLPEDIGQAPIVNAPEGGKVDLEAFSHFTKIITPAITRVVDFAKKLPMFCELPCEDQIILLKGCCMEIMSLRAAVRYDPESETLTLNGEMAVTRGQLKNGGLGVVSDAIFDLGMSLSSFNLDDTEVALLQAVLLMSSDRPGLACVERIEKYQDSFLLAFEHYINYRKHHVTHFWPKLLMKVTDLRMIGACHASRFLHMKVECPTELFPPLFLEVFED

As usually defined, the AC50 is the midpoint of the concentration-response curve, whichever way the signal moves. As for `Oc1ccc2c(c1)-c1ccccc1C2`, in [1], the outcome was inactive. The AC50 in assay [2] is 6.32 µM (active) and 3.91 µM (active).

With `Clc1nc(Cl)c(Cl)c(Cl)c1Cl`, the AC50 in assay [2] was 26.2 µM (active) and 151 µM (active).

Consider `O=P(OC(CCl)CCl)(OC(CCl)CCl)OC(CCl)CCl`, for which the half-maximal activity concentration (AC50) was 25.8 µM (active) in [3] and 0.447 µM (active) in assay [4]. For the same molecule, the molecule was called inactive in [5], in assay [6], in [7], in assay [8], in assay [9] and in [10]. The outcome in assay [1] and in assay [2] was inactive.
